# From PubChem BioAssay (NCATS)
# Records with an inconclusive call do not appear. Entries that show only a call come without a potency. Active and inactive are the calls of the source. Unless noted, calls follow the shape of the dose curve; as a rule, active = well fitted curve in the direction sought with a large enough effect; inconclusive = small, poorly fitted or top-dose-only effect, or another doubt; inactive = no such curve, though single readings can be large; an effect the other way counts as inactive or inconclusive.
# How the values were obtained:
# [1] = molecular target: Pyruvate kinase (Leishmania mexicana) (UniProt Q27686); assay: qHTS Validation Assay for Inhibitors of Leishmania Mexicana Pyruvate Kinase (AID 945)
# Chain of Pyruvate kinase (Leishmania mexicana) (Q27686 2-499 E452W): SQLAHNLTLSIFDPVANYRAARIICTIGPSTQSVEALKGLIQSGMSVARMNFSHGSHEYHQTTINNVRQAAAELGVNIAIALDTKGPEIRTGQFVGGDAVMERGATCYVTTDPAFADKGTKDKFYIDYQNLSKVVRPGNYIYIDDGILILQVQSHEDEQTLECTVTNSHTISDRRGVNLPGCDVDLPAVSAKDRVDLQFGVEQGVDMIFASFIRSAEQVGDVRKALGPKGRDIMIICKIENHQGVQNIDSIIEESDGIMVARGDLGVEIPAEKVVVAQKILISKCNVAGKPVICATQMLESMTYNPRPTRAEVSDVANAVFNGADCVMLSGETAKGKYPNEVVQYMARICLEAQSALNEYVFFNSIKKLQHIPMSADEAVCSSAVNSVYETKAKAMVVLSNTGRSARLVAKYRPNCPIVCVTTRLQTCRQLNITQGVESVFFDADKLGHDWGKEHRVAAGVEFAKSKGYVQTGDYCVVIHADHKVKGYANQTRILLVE
# How it was run: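 Read-out: luminescence from PKLight stop/detection reagent, data normalized to DMSO. Reaction: 0.2 nM E451W LmPYK, 0.5 mM PEP, 0.1 mM ADP, pH 7.2, 1 h room temperature.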
# [2] = molecular target: Pyruvate kinase PKM (Homo sapiens) (UniProt P14618); assay: qHTS Assay for Activators of Human Muscle Pyruvate Kinase (AID 954; active = well fitted curve in the direction sought with a large enough effect, not every such curve was filed as active)
# Chain of Pyruvate kinase PKM (Homo sapiens) (P14618 whole entry, looked up): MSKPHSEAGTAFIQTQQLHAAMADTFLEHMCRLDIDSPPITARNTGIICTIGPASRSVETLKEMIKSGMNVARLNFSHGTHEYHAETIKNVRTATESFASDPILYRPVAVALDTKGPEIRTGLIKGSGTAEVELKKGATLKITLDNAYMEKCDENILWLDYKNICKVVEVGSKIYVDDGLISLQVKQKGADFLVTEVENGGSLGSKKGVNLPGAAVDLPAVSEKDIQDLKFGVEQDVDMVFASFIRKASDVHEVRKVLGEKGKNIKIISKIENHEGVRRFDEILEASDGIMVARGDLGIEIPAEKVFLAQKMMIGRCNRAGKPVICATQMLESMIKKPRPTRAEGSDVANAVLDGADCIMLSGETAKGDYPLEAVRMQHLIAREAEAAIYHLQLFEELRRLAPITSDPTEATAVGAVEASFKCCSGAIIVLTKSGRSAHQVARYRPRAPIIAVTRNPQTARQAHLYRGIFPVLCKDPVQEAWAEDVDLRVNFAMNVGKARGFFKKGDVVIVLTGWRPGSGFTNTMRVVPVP
# How it was run: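 Human PKM2 activity is measured as ATP generation, detected by luciferase-coupled luminescence. The enzyme (0.1 nM) acts on 0.5 mM PEP and 0.1 mM ADP for 1 h at ambient temperature; data are normalized to uninhibited and full-inhibition wells.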
# [3] = MultiTox-Fluor Cytotoxicity Assay - LYMP1-001 - Dead Cells (AID 946); also: potency is read from the fitted curve at half-maximal effect
# How it was run: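 Cytotoxicity as increased dead-cell protease fluorescence (bis-AAF-R110, 485/520 nm), read 60 min after MultiTox-Fluor reagent. Human lymphoblastoid line exposed 16 h; Hill-fitted AC50, with DMSO as 0% and 15 uM tetraoctylammonium bromide as 100%.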
# [4] = Cell Viability - LYMP1-002 - Assay at 16 hr (AID 948); also: potency is read from the fitted curve at half-maximal effect
# How it was run: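 LYMP1-002 human lymphoblastoid cells, 2500/well; 5 hr 37 C; cpd 16 hr 37 C; CellTiter-Glo 30 min RT; luminescence (ATP). Concentration-response, Hill-fit AC50. Pos ctrl tetraoctylammonium bromide.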
# [5] = MultiTox-Fluor Cytotoxicity Assay - LYMP1-002 - Live Cells (AID 955); also: potency is read from the fitted curve at half-maximal effect
# How it was run: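 Human lymphoblastoid LYMP1-002 cells, 2500/well in complete medium, rested 5 hr at 37 C, then exposed to compounds for 16 hr at 37 C. Live-cell protease cleavage of GF-AFC read by fluorescence (Ex/Em 405/510) after 60 min at room temperature; AC50 from Hill fits.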
# [6] = MultiTox-Fluor Cytotoxicity Assay - LYMP1-002 - Dead Cells (AID 960); also: nearly all actives have a fitted effect of over 60% in size; also: potency is read from the fitted curve at half-maximal effect
# How it was run: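 Human lymphoblastoid cells (LYMP1-002), 2500/well in complete medium, were exposed to compounds for 16 hr at 37 C. Dead-cell protease activity was read as bis-AAF-R110 fluorescence (Ex/Em 485/520), normalized to DMSO and 15 uM tetraoctylammonium bromide; AC50 from Hill fits.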
# [7] = MultiTox-Fluor Cytotoxicity Assay - LYMP1-003 - Dead Cells (AID 961); also: nearly all actives have a fitted effect of over 70% in size
# How it was run: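 Dead-cell protease release, detected as bis-AAF-R110 fluorescence at 485/520 nm, was measured in LYMP1-003 cells after 16 h compound treatment at 37 C. AC50 values came from Hill-modeled qHTS curves normalized to DMSO (0%) and 15 uM tetraoctylammonium bromide (100%).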
# [8] = MultiTox-Fluor Cytotoxicity Assay - LYMP1-003 - Live Cells (AID 962); also: potency is read from the fitted curve at half-maximal effect
# How it was run: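 LYMP1-003 human lymphoblastoid cells (2500/well) in complete medium were preincubated 5 hr at 37 C, then exposed to compounds for 16 hr at 37 C. Live-cell protease cleavage of GF-AFC read by fluorescence (Ex/Em 405/510); AC50 from Hill fits.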
# [9] = molecular target: Muscarinic acetylcholine receptor M1 (Rattus norvegicus) (UniProt P08482); assay: qHTS Assay for Antagonists of Acetylcholine Muscarinic M1 Receptor: Measurement of IP-One Response (AID 944); also: nearly all actives have a fitted effect of over 75% in size
# Chain of Muscarinic acetylcholine receptor M1 (Rattus norvegicus) (P08482 whole entry, looked up): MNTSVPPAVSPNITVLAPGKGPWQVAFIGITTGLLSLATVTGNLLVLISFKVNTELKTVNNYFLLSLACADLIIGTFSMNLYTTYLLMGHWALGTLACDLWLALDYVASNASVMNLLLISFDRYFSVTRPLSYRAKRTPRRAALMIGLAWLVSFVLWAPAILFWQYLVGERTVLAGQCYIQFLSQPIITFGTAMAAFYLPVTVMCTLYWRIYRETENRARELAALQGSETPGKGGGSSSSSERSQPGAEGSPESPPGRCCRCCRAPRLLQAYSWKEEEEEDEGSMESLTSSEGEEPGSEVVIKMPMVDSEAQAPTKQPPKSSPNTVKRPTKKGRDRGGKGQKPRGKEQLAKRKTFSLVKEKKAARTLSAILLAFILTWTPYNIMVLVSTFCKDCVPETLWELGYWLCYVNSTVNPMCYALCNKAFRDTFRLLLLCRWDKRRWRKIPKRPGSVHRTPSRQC
# How it was run: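 CHO cells expressing rat M1 receptor, recovered overnight, were pre-incubated 10 min with compound, then stimulated 30 min with carbachol at EC80 (200 nM) in LiCl-containing buffer, pH 7.4. IP1 accumulation was read by HTRF (620/665 nm).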
# [10] = molecular target: Muscarinic acetylcholine receptor M1 (Rattus norvegicus) (UniProt P08482); assay: qHTS Assay for Antagonists of Acetylcholine Muscarinic M1 Receptor: Kinetic Measurement of Intracellular Calcium Response (AID 943);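 also: Fluo-4 calcium signal as peak divided by basal fluorescence over 4 min; series mostly up to about 35 µM; nearly all actives have a fitted effect of over 75% in size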
# How it was run: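 CHO cells stably expressing rat M1 were loaded with no-wash Fluo-4 dye for 1 h at 37C, pre-incubated 10 min with compound, then challenged with EC80 carbachol (100 nM final); kinetic calcium read 4 min, peak/basal ratio.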
smiles,measurement,setting,value
COc1cc2ncnc(Nc3cccc(Cl)c3)c2cc1OC,outcome,[1],inactive
same,outcome,[2],inactive
O=C(O)c1cc(=O)[nH]c(=O)[nH]1,Potency,[3],inactive
same,Potency,[4],inactive
same,Potency,[5],inactive
same,Potency,[6],inactive
same,outcome,[7],inactive
same,Potency,[8],inactive
NC(=O)c1cccc(N)c1,outcome,[1],inactive
same,outcome,[2],inactive
N[C@@H](Cc1ccc(O)c(O)c1)C(=O)O,outcome,[9],inactive
same,outcome,[2],inactive
NC(N)=NC(N)=NCCc1ccccc1,Potency,[3],inactive
same,Potency,[4],inactive
same,Potency,[5],inactive
same,Potency,[6],inactive
same,outcome,[7],inactive
same,Potency,[8],inactive
CC1=NN(c2ccccc2)C(=O)C1,Potency,[3],inactive
same,Potency,[4],inactive
same,Potency,[5],inactive
same,Potency,[6],inactive
same,outcome,[7],inactive
same,Potency,[8],inactive
Cc1ncc([N+](=O)[O-])n1CCO,Potency,[3],inactive
same,Potency,[4],inactive
same,Potency,[5],inactive
same,Potency,[6],inactive
same,outcome,[7],inactive
same,Potency,[8],inactive
COc1ccc2cc3[n+](cc2c1OC)CCc1cc2c(cc1-3)OCO2,Potency,[3],inactive
same,Potency,[4],inactive
same,Potency,[5],inactive
same,outcome,[7],inactive
same,Potency,[8],inactive
NNC(=O)c1ccncc1,Potency,[3],inactive
same,Potency,[4],inactive
same,Potency,[5],inactive
same,Potency,[6],inactive
same,outcome,[7],inactive
same,Potency,[8],inactive
Cc1nnc(NS(=O)(=O)c2ccc(N)cc2)s1,Potency,[3],inactive
same,Potency,[4],inactive
same,Potency,[5],inactive
same,Potency,[6],inactive
same,outcome,[7],inactive
same,Potency,[8],inactive
CN(C)c1ccc(C(=C2C=CC(=[N+](C)C)C=C2)c2ccc(N(C)C)cc2)cc1,Potency,[3],12.6 µM (active)
same,Potency,[4],6.31 µM (active)
same,Potency,[5],10 µM (active)
same,Potency,[6],3.98 µM (active)
same,Potency,[8],15.8 µM (active)
N=C(N)c1ccc(OCCCCCOc2ccc(C(=N)N)cc2)cc1,Potency,[3],inactive
same,Potency,[4],inactive
same,Potency,[5],inactive
same,Potency,[6],inactive
same,outcome,[7],inactive
same,Potency,[8],inactive
Cc1ccnc2c1NC(=O)c1cccnc1N2C1CC1,Potency,[3],inactive
same,Potency,[4],inactive
same,Potency,[5],inactive
same,Potency,[6],inactive
same,outcome,[7],inactive
same,Potency,[8],inactive
OCc1ccc(-c2nn(Cc3ccccc3)c3ccccc23)o1,outcome,[10],inactive
same,outcome,[1],inactive
same,outcome,[2],inactive
Cc1cc(NS(=O)(=O)c2ccc(N)cc2)no1,Potency,[3],inactive
same,Potency,[4],inactive
same,Potency,[5],inactive
same,Potency,[6],inactive
same,outcome,[7],inactive
same,Potency,[8],inactive
O=C(N[C@H](CO)[C@H](O)c1ccc([N+](=O)[O-])cc1)C(Cl)Cl,Potency,[3],inactive
same,Potency,[4],inactive
same,Potency,[5],inactive
same,Potency,[6],inactive
same,outcome,[7],inactive
same,Potency,[8],inactive
C[C@]12C=CC(=O)C=C1CC[C@@H]1[C@@H]2C(=O)C[C@@]2(C)[C@H]1CC[C@]2(O)C(=O)CO,Potency,[3],inactive
same,Potency,[4],inactive
same,Potency,[5],inactive
same,Potency,[6],inactive
same,outcome,[7],inactive
same,Potency,[8],inactive
CCc1cc(C(N)=S)ccn1,Potency,[3],inactive
same,Potency,[4],inactive
same,Potency,[5],inactive
same,Potency,[6],inactive
same,outcome,[7],inactive
same,Potency,[8],inactive
CC(C)(C)NC(=O)[C@H]1CC[C@H]2[C@@H]3CC[C@H]4NC(=O)C=C[C@]4(C)[C@H]3CC[C@]12C,outcome,[1],inactive
same,outcome,[2],inactive
CC(=O)[C@H]1CC[C@H]2[C@@H]3CCC4=CC(=O)CC[C@]4(C)[C@H]3CC[C@]12C,outcome,[2],inactive
same,Potency,[5],inactive
same,Potency,[6],15.8 µM (active)
same,Potency,[8],inactive
Cc1noc(NS(=O)(=O)c2ccc(N)cc2)c1C,Potency,[3],inactive
same,Potency,[4],inactive
same,Potency,[5],inactive
same,Potency,[6],inactive
same,outcome,[7],inactive
same,Potency,[8],inactive
Cc1ccc(S(=O)(=O)N[C@@H](Cc2ccccc2)C(=O)CCl)cc1,outcome,[10],inactive
same,outcome,[9],inactive
same,outcome,[1],inactive
same,outcome,[2],inactive
CC[C@H](C)C(=O)O[C@H]1C[C@@H](C)C=C2C=C[C@H](C)[C@H](CC[C@@H]3C[C@@H](O)CC(=O)O3)[C@H]21,Potency,[3],inactive
same,Potency,[4],inactive
same,Potency,[5],inactive
same,outcome,[7],inactive
same,Potency,[8],inactive
